# According to PubChem BioAssay (EPA / NIEHS):
# Several values for one entry are separate records, joined by “and”; a condition that tells them apart may be missing. Equal values may be shown once. Inconclusive results are not listed. A structure can be active in one record and inactive in another. Activity calls are given as the source filed them. The calls were made as follows, unless noted: active = hit-call score of the fitted dose curve at least 0.9, where 1 is the maximum; inactive = score below 0.9.
# Legend:
# [1] = CCTE_Shafer_MEA_acute_spike_number: CCTE's Neural Acute Assay for Total Number of Spikes, Shafer Lab (AID 2284008);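 as to AC50: curve fitted for decrease in spike count so AC50 reflects inhibitors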
# Outline: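 Using an adaptive detector set to 8x rms noise, spikes were counted in 40-min windows before and after compound addition (0.03-40 uM) to rat cortical networks at 37 C; the well-level change from baseline was analysed relative to DMSO.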
# [2] = CCTE_Harrill_HTTr_Viability_MCF7: CCTE's 6-hour Cell Viability Assessment for the High-Throughput Transcriptomics (HTTr) Platform, in MCF-7 cells cultured in DMEM + 10% fetal bovine serum, Harrill Lab (AID 2284010)
# Outline: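 Eight-point concentration series, six-hour exposure. Propidium iodide exclusion imaged to assess membrane integrity as a cytotoxicity readout; bidirectional fitting was done with DMSO as negative control and activity baseline.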
# [3] = CCTE_Harrill_HTTr_Apoptosis_MCF7: CCTE's 6-hour Apoptosis Assessment for the High-Throughput Transcriptomics (HTTr) Platform, in MCF-7 cells cultured in DMEM + 10% fetal bovine serum, Harrill Lab (AID 2284011)
# Outline: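 Apoptosis in MCF-7 cells grown in DMEM with 10% fetal bovine serum was scored after a six hour exposure by high content imaging of caspase-3/7 activation (CellEvent Caspase 3/7 Green), with DMSO serving as negative control and baseline.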
# [4] = CCTE_Shafer_MEA_acute_burst_number: CCTE's Neural Acute Assay for Single-Electrode Bursts, Shafer Lab (AID 2284013)
# Outline: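 Burst totals were derived with adaptive spike detection (8x rms threshold) on filtered signals from rat cortical cultures; change relative to pre-treatment baseline after 40-min compound exposure (0.03-40 uM) was fitted in the negative direction against DMSO.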
# [5] = CCTE_Shafer_MEA_acute_burst_duration_mean: CCTE's Neural Acute Assay for Mean Burst Duration, Shafer Lab (AID 2284014);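 also: hits are decreases in mean burst duration relative to DMSO controls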
# Outline: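 Acute exposure of mature rat cortical networks (DIV 13 or 15) grown on microelectrode arrays to 0.03-40 uM compound. Mean burst duration compared with the 40-min pre-dose baseline over a 40-min post-dose recording at 37 C.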
# [6] = CCTE_Shafer_MEA_acute_per_burst_spike_number_mean: CCTE's Neural Acute Assay for Average Number of Spikes Per Burst, Shafer Lab (AID 2284015);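 also: hits are decreases in mean spikes per burst versus baseline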
# Outline: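 Read-out: percent change in mean spikes per burst, each well's post-exposure 40-min recording versus its own 40-min baseline. Rat cortical cultures, DIV 13 or 15, compounds 0.03-40 uM; DMSO is negative control, loss-of-signal fitting.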
# [7] = CCTE_Shafer_MEA_acute_interburst_interval_mean: CCTE's Neural Acute Assay for Mean Interburst Interval, Shafer Lab (AID 2284016);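 also: percent change of mean interburst interval versus each well's own pre-dose baseline; curves fitted for decrease in interburst interval relative to DMSO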
# Outline: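 Rat cortical cultures, DIV 13/15; 20 min equilibration, 40 min baseline, compound 0.03-40 uM, 40 min re-recording, 37 C. Spikes detected at 8x rms noise (300-5000 Hz band-pass). Endpoint: % change in interburst interval, fitted in loss direction vs DMSO.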
# [8] = CCTE_Shafer_MEA_acute_burst_percentage_mean: CCTE's Neural Acute Assay for Percentage of Spikes in a Burst, Shafer Lab (AID 2284017);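 as to AC50: curve fitted for loss of signal so potency reflects decreased burst percentage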
# Outline: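 Rat cortical cultures, DIV 13/15, 37 C. Spikes detected at 8x rms noise (300-5000 Hz band-pass). Burst spikes/total spikes averaged across electrodes per well; % change post- vs pre-treatment (40 min each), loss-of-signal fit vs DMSO.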
# [9] = CCTE_Shafer_MEA_acute_per_network_burst_spike_number_mean: CCTE's Neural Acute Assay for Average Number of Spikes in a Network Burst, Shafer Lab (AID 2284019);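 as to AC50: curve fitted for loss of signal so actives reduce spikes per network burst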
# Outline: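 Acute exposure of rat primary cortical networks (DIV 13/15) on MEAs; adaptive spike detection at 8x rms noise, 37 C. Percent change in spikes per network burst after 40 min with compound (0.03-40 uM), negative direction vs DMSO.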
# [10] = CCTE_Shafer_MEA_acute_per_network_burst_spike_number_std: CCTE's Neural Acute Assay for Standard Deviation of Number of Spikes in a Network Burst, Shafer Lab (AID 2284020);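 also: fitted for decrease in spike-number SD versus DMSO so actives lower it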
# Outline: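 Acute MEA exposure, rat cortical neurons, 0.03-40 uM. Per-well % change versus own baseline; DMSO as negative control.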
# [11] = CCTE_Shafer_MEA_acute_per_network_burst_electrodes_number_mean: CCTE's Neural Acute Assay for Mean Number of Electrodes in a Network Burst, Shafer Lab (AID 2284021);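 also: curves fitted for decreases only so hits reduce electrodes per burst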
# Outline: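 Percent change from baseline in average electrode count per network burst, rat cortical cultures on 48-well MEAs; 40-min recordings each side of exposure, DIV 13 or 15; threshold 8x rms noise; DMSO as negative control.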
# [12] = CCTE_Shafer_MEA_acute_network_burst_percentage: CCTE's Neural Acute Assay for Percentage of Network Bursts, Shafer Lab (AID 2284022);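 also: curves fitted for loss so actives lower network burst percentage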;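 as to outcome: rat primary cortical neuron networks on multiwell MEA recorded 40 min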
# Outline: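 On DIV 13 or 15, at least three wells of rat cortical neurons per compound are dosed at 0.03-40 uM. Spontaneous firing is detected at 8x rms noise for 40 min before and after dosing at 37 C. The percent change in network-burst spike share is reported.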
# [13] = CCTE_Shafer_MEA_acute_cross_correlation_area: CCTE's Neural Acute Assay for Area of Cross Correlation, Shafer Lab (AID 2284024);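 also: area under pooled inter-electrode spike cross-correlation near zero lag as percent change from own baseline; curves fitted for loss of cross-correlation area so actives lower synchrony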
# Outline: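 Extracellular recordings from cultured rat cortical neurons measure network synchrony as cross-correlation area; each well's post-compound value (0.03-40 uM, 40 min) is compared with its own 40 min baseline to give percent change.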
# [14] = CCTE_Shafer_MEA_acute_cross_correlation_HWHM: CCTE's Neural Acute Assay for Cross Correlation at Half Width at Half Maximum, Shafer Lab (AID 2284026);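 also: percent change per well from pre-dose baseline in spike cross-correlogram half width; hits are a decrease in cross-correlogram half width relative to DMSO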;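 as to outcome: spontaneous network firing of rat primary cortical neurons on multiwell microelectrode arrays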
# Outline: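 Percent change in cross-correlogram half width at half maximum, narrower meaning more synchrony, was derived per well from paired 40-min recordings before and during exposure to 0.03-40 uM compound in rat cortical cultures at 37 C.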
# [15] = CCTE_Shafer_MEA_acute_synchrony_index: CCTE's Neural Acute Assay for Synchrony, Shafer Lab (AID 2284027);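 also: network synchrony index of spontaneous spiking in primary rat cortical neurons on MEAs; fitted for loss of signal so actives lower synchrony relative to DMSO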
# Outline: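 Acute exposure of rat primary cortical neurons (DIV 13 or 15) at 0.03-40 uM. Synchrony index, 40 min before vs after, as % change relative to DMSO control.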
# [16] = CCTE_Harrill_HTTr_CellCount_MCF7: CCTE's Cell Proliferation Assessment for the High-Throughput Transcriptomics (HTTr) Platform, Harrill Lab (AID 2284012; active = hit-call score of the fitted dose curve at least 0.9, where 1 is the maximum;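 also: count of Hoechst-stained nuclei per well by high-content imaging in MCF-7 cells; cells exposed to compound for six hours; intended direction is loss of nuclei count meaning fewer cells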)
# Outline: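 For this full-screen endpoint, MCF-7 cultures received eight compound dilutions for six hours. Well nuclei counts from Hoechst imaging were analyzed relative to DMSO.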
# [17] = CCTE_Simmons_MITO_basal_resp_rate: CCTE's HepG2 Seahorse XF Respirometric Screening Assay at Basal Respiratory State, Simmons Lab (AID 2284001); settings: actives raise or lower the signal
# Outline: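 Readout is oxygen consumption rate after test compound injection, measured by Seahorse XF in HepG2 cells. Seven concentrations from 125 nM up to 100 uM final are tested, and activity in either direction is fitted against DMSO.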
# [18] = CCTE_Simmons_MITO_max_resp_rate: CCTE's HepG2 Seahorse XF Respirometric Screening Assay at Maximal Respiratory State [uncoupled], Simmons Lab (AID 2284002); settings: actives raise or lower the signal
# Outline: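 Uncoupled (FCCP) respiration of HepG2 cells served as the endpoint, with measurements at 6-minute intervals across a 72-minute run and compounds dosed at 7 concentrations up to 100 uM final.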
# [19] = CCTE_Simmons_MITO_inhib_resp_rate: CCTE's HepG2 Seahorse XF Respirometric Screening Assay at Inhibited Respiratory State [full ETC block], Simmons Lab (AID 2284006); settings: actives raise or lower the signal
# Outline: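 Test chemicals at seven final concentrations (125 nM–100 uM) in three biological replicates, with DMSO as vehicle. HepG2 oxygen consumption was then tracked on a Seahorse XF96 for 72 min through FCCP and rotenone/antimycin A phases, with the inhibited-phase rate as the endpoint.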
# [20] = CCTE_Simmons_MITO_viability: CellTiter-Glo Viability Assessment for CCTE's HepG2 Seahorse XF Respirometric Screening Assay [post-hoc], Simmons Lab (AID 2284007; active = hit-call score of the fitted dose curve at least 0.9, where 1 is the maximum;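 also: cells exposed to chemical for 90 min before the ATP read; actives lower ATP signal relative to DMSO baseline meaning reduced viability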)
# Outline: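 Post-hoc viability check on the HepG2 respirometry plates: luciferase-based ATP signal measured once, after 90 min compound exposure spanning 125 nM–100 uM final. Activity was referenced to DMSO as baseline.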
compound,measurement,setting,value
COP(=S)(OC)Oc1ccc(SC)c(C)c1,AC50,[1],7.7 µM (active)
same,outcome,[2],inactive
same,outcome,[3],inactive
same,AC50,[4],6.28 µM (active)
same,outcome,[5],inactive
same,outcome,[6],inactive
same,outcome,[7],inactive
same,AC50,[8],29.1 µM (active)
same,outcome,[9],inactive
same,outcome,[10],inactive
same,outcome,[11],inactive
same,outcome,[12],inactive
same,outcome,[13],inactive
same,AC50,[14],31.2 µM (active)
same,AC50,[15],29.1 µM (active)
O=C1c2ccccc2C(=O)N1SC(Cl)(Cl)Cl,outcome,[1],inactive
same,outcome,[2],inactive
same,outcome,[16],inactive
same,outcome,[4],inactive
same,outcome,[5],inactive
same,outcome,[6],inactive
same,outcome,[7],inactive
same,outcome,[8],inactive
same,outcome,[9],inactive
same,outcome,[10],inactive
same,outcome,[11],inactive
same,AC50,[12],28.8 µM (active)
same,outcome,[13],inactive
same,outcome,[14],inactive
same,outcome,[15],inactive
N#Cc1c(Cl)c(Cl)c(Cl)c(C#N)c1Cl,AC50,[17],22.9 µM (active)
same,outcome,[18],inactive
same,outcome,[19],inactive
same,AC50,[20],20 µM (active)
same,outcome,[1],inactive
same,outcome,[2],inactive
same,outcome,[16],inactive
same,outcome,[4],inactive
same,outcome,[5],inactive
same,outcome,[6],inactive
same,outcome,[7],inactive
same,AC50,[8],6.9 µM (active)
same,outcome,[9],inactive
same,outcome,[10],inactive
same,outcome,[11],inactive
same,AC50,[12],7.17 µM (active)
same,outcome,[13],inactive
same,outcome,[14],inactive
same,outcome,[15],inactive
O=S1OCC2C(CO1)C1(Cl)C(Cl)=C(Cl)C2(Cl)C1(Cl)Cl (stereo unspecified),outcome,[1],inactive
same,outcome,[2],inactive
same,outcome,[16],inactive
same,outcome,[4],inactive
same,AC50,[5],0.269 µM (active)
same,outcome,[5],inactive
same,AC50,[6],223 nM (active) and 58.3 nM (active)
same,outcome,[7],inactive
same,AC50,[8],25.5 µM (active)
same,outcome,[8],inactive
same,AC50,[9],230 nM (active) and 56 nM (active)
same,AC50,[10],348 nM (active)
same,outcome,[10],inactive
same,AC50,[11],177 nM (active)
same,outcome,[11],inactive
same,AC50,[12],24.4 µM (active)
same,outcome,[12],inactive
same,AC50,[13],50.2 nM (active)
same,outcome,[13],inactive
same,AC50,[14],19.8 µM (active)
same,outcome,[14],inactive
same,AC50,[15],23.7 µM (active)
same,outcome,[15],inactive
O=[N+]([O-])/N=C1\NCCN1Cc1ccc(Cl)nc1,outcome,[1],inactive
same,outcome,[2],inactive
same,outcome,[16],inactive
same,outcome,[4],inactive
same,outcome,[5],inactive
same,outcome,[6],inactive
same,outcome,[7],inactive
same,outcome,[8],inactive
same,outcome,[9],inactive
same,outcome,[10],inactive
same,outcome,[11],inactive
same,outcome,[12],inactive
same,outcome,[13],inactive
same,outcome,[14],inactive
same,outcome,[15],inactive
CC1(C)C(C=C(Cl)Cl)C1C(=O)OC(C#N)c1ccc(F)c(Oc2ccccc2)c1 (stereo unspecified),AC50,[1],407 nM (active) and 4.51 µM (active)
same,outcome,[2],inactive
same,outcome,[16],inactive
same,AC50,[4],0.173 µM (active)
same,outcome,[4],inactive
same,AC50,[5],1.66 µM (active)
same,outcome,[5],inactive
same,AC50,[6],574 nM (active)
same,outcome,[6],inactive
same,outcome,[7],inactive
same,AC50,[8],210 nM (active) and 1.95 µM (active)
same,AC50,[9],54.4 nM (active) and 609 nM (active)
same,AC50,[10],81.2 nM (active) and 622 nM (active)
same,AC50,[11],66.4 nM (active) and 796 nM (active)
same,AC50,[12],171 nM (active) and 612 nM (active)
same,AC50,[13],20.3 nM (active) and 102 nM (active)
same,AC50,[14],15 µM (active)
same,outcome,[14],inactive
same,AC50,[15],117 nM (active) and 558 nM (active)
O=C(O)CCCOc1ccc(Cl)cc1Cl,AC50,[17],32.5 µM (active)
same,outcome,[18],inactive
same,outcome,[19],inactive
same,outcome,[1],inactive
same,outcome,[2],inactive
same,outcome,[4],inactive
same,outcome,[5],inactive
same,outcome,[6],inactive
same,outcome,[7],inactive
same,outcome,[8],inactive
same,outcome,[9],inactive
same,outcome,[10],inactive
same,outcome,[11],inactive
same,outcome,[12],inactive
same,outcome,[13],inactive
same,outcome,[14],inactive
same,outcome,[15],inactive
O=[N+]([O-])c1c(Cl)c(Cl)c(Cl)c(Cl)c1Cl,outcome,[2],inactive
same,outcome,[3],inactive
same,outcome,[16],inactive
CC(C)N(C(=O)COc1nnc(C(F)(F)F)s1)c1ccc(F)cc1,AC50,[1],5.77 µM (active) and 2.11 µM (active)
same,outcome,[2],inactive
same,outcome,[4],inactive
same,outcome,[5],inactive
same,AC50,[6],1360 nM (active)
same,outcome,[6],inactive
same,AC50,[7],31.9 µM (active)
same,outcome,[7],inactive
same,AC50,[8],30.6 µM (active) and 15 µM (active)
same,outcome,[9],inactive
same,AC50,[10],1320 nM (active)
same,outcome,[10],inactive
same,outcome,[11],inactive
same,AC50,[12],5 µM (active)
same,outcome,[12],inactive
same,outcome,[13],inactive
same,AC50,[14],20 µM (active) and 10.9 µM (active)
same,AC50,[15],15 µM (active)
same,outcome,[15],inactive
CC(C)(C)C(O)C(Oc1ccc(Cl)cc1)n1cncn1 (stereo unspecified),outcome,[2],inactive
O=C(NC(=O)c1c(F)cccc1F)Nc1ccc(OC(F)(F)C(F)OC(F)(F)F)c(Cl)c1 (stereo unspecified),outcome,[2],inactive
same,outcome,[16],inactive
CCN(CC)C(=O)SCc1ccc(Cl)cc1,outcome,[2],inactive
same,outcome,[16],inactive
Clc1ccccc1-c1nnc(-c2ccccc2Cl)nn1,outcome,[1],inactive
same,outcome,[2],inactive
same,outcome,[4],inactive
same,outcome,[5],inactive
same,outcome,[6],inactive
same,outcome,[7],inactive
same,outcome,[8],inactive
same,outcome,[9],inactive
same,outcome,[10],inactive
same,outcome,[11],inactive
same,outcome,[12],inactive
same,outcome,[13],inactive
same,outcome,[14],inactive
same,outcome,[15],inactive
Cc1[nH]c(=O)n(C(C)(C)C)c(=O)c1Cl,outcome,[2],inactive
same,outcome,[16],inactive
